High-throughput results (PubChem)
An excerpt weighted towards active compounds, which were near 12% of everything screened.
BAZ2B block – BAZ2B (human) inhibition. Q9UIF8. AlphaScreen BAZ2B-H3K14Ac peptide displacement. Potency, µM (titrated, usually from 114 µM), inactives show at the highest dose activity change, negative = inhibition, actives largely listed as inhibitors. actives 4.4% (n = 360,000). AID 504333; also: potency is read from the fitted curve at half-maximal effect; % is scaled to controls: 0 for no effect and ±100 for the full control effect; nearly all actives have a fitted effect of over 60% in size
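AlphaScreen displacement: compounds (up to 110uM) incubated 30 min at room temperature with a preformed 50 nM BAZ2B/50 nM biotinylated H3K14Ac peptide complex in PBS pH 7.4 with Tween-20. Donor and acceptor beads at 10 ug/mL final added, 20 min light-protected before reading.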
PI5P4Ka inh – PI5P4K alpha (human) kinase inhibition; P48426; PI5P4Kalpha enzyme, ADP-Glo luminescence, 60 min; hits give low values; max response, %; actives 1.2% (n = 330,000); active = max response of -50% or lower; inconclusive = between -30% and -50%; inactive = -30% or higher; also: value at the top dose of about 77 µM; % is scaled to controls: 0 for no effect and ±100 for the full control effect
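Reactions run in 0.038 M HEPES pH 7.4, 0.28 mM EGTA, 0.1% CHAPS and 5% DMSO, with PI5P4Kalpha, substrate, compound and 5 microM ATP final, one hour at room temperature. Readout is ADP-Glo luminescence.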
G9a block – G9a (human) methyltransferase inhibition; Potency, µM (titrated, usually from 102 µM), for inactives: top-dose activity, negative = inhibition, actives largely listed as inhibitors; G9a H3K9 monomethylation, AlphaScreen, 2 h; AID 504332; actives 8.8% (n = 350,000); Q96KQ7; also: potency is read from the fitted curve at half-maximal effect; % is scaled to controls: 0 for no effect and ±100 for the full control effect; nearly all actives have a fitted effect of over 75% in size
Target sequence (Q96KQ7 913-1193 limits assumed): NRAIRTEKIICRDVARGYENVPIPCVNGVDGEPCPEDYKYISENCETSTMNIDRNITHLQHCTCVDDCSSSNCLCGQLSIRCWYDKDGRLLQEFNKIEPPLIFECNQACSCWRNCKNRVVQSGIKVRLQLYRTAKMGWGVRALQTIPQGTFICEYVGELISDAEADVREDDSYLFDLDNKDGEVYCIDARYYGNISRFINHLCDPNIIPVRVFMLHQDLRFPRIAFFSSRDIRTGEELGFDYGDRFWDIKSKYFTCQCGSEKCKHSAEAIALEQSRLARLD
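Step 1: enzyme (final 20 nM) with compound, 15 min RT. Step 2: substrate peptide 500 nM and SAM 20 uM, 2 h RT. Step 3: anti-H3K9me1 antibody and AlphaScreen beads, 10 min, then plate read.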
HP1b binding inh – HP1-beta chromodomain-methylated histone interaction inhibition; actives 0.56% (n = 390,000); AlphaScreen HP1-beta / biotin-H3K9me3 peptide binding; P83916; Potency, µM (titrated, usually from 114 µM), for the others: at the highest dose activity change, negative = inhibition, actives largely listed as inhibitors; also: potency is read from the fitted curve at half-maximal effect; nearly all actives have a fitted effect of over 70% in size
Target sequence (P83916 whole entry, looked up): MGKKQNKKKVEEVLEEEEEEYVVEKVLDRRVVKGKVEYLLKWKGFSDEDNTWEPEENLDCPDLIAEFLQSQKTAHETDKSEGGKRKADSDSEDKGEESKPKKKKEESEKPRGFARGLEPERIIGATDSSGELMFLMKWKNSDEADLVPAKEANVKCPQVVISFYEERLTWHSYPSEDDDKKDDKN
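AlphaScreen: HP1-beta (50 nM) preformed 30 min with biotin-H3(1-18)K9me3 peptide (50 nM) in PBS pH 7.4, 0.01% Tween-20. Compound added for 30 min at RT, then streptavidin donor/nickel chelate acceptor beads (10 ug/mL) for 30 min.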
JMJD2A Tudor inh – inhibitors of human JMJD2A Tudor domain; O75164; AlphaScreen JMJD2A-Tudor / H3K4me3 peptide binding; Potency, µM (top dose mostly 114 µM), for the others: top-dose activity change, negative = inhibition, actives largely listed as inhibitors; actives 4.4% (n = 390,000); AID 504339; also: potency is read from the fitted curve at half-maximal effect; % is scaled to controls: 0 for no effect and ±100 for the full control effect; nearly all actives have a fitted effect of over 50% in size
PLK1 PBD inh – PLK1 (human) polo-box domain binding inhibition | Plk1 PBD binding of FITC phosphopeptide, fluorescence polarization | Potency, µM, without a hit: max response, negative = inhibition, hits mostly inhibitors | actives 2.8% (n = 360,000) | AID 720504; also: potency is read from the fitted curve at half-maximal effect; series mostly up to about 57 µM; % is scaled to controls: 0 for no effect and ±100 for the full control effect; nearly all actives have a fitted effect of over 65% in size
The depositor's hits bear a star; ? = inconclusive; · = no result given; [ ] = remark or other dose. Unless noted, calls follow the shape of the dose curve; as a rule, active = well fitted curve in the direction sought with a large enough effect; inconclusive = small, poorly fitted or top-dose-only effect, or another doubt; inactive = no such curve, though single readings can be large; an effect the other way counts as inactive or inconclusive.

SMILES | BAZ2B block | PI5P4Ka inh | G9a block | HP1b binding inh | JMJD2A Tudor inh | PLK1 PBD inh
O=C1C=CN2CCCCC2CC1 (configuration not stated) | · | 1.3 | · | -0.1% | ? | -17.8%
CC(=O)C(=Nc1ccccc1Cl)NNc1ccc(Cl)cc1 | 28.2µM* | 11.1 | 7.94µM* | 50.1µM* | 31.6µM* | -1.8%
CCOC(=O)CC(NC(=O)c1cc2cc(Cl)ccc2oc1=O)c1ccc(C)cc1 (configuration not stated) | -11.6% | · | -6.9%[59 µM] | 18.7% | -5.6% | ·
COc1cc(/C=C2\SC(=O)N(CC(=O)Nc3cccc(C)c3)C2=O)cc([N+](=O)[O-])c1O | 39.8µM* | -91.7* | 14.1µM* | 28.2µM* | 17.8µM* | 9.47µM*
COc1cc(C2CC(=O)Oc3c(C(CCN4CCN(c5ccccc5)CC4)c4ccc(N(C)C)cc4)c(OC)cc(OC)c32)cc(OC)c1OC (configuration not stated) | 7.94µM* | 2.2 | ? | ? | 8.91µM* | -8.8%
Cc1[nH]c2ccccc2c1[C@H]1[C@@H](CC#N)C1(C)C | ? | 1.6 | ? | ? | -23.7%[11.4 µM] | 29.9µM*
O=C(CNC(=O)c1ccccc1F)N/N=C/c1cccnc1 | -15.8% | -7.0 | 9.8% | 11.3% | 1.4% | -16.7%
COc1ccc(/C=N/Nc2nc(N3CCCC3)nc(N3CCCC3)n2)cc1O | 9.0% | -5.0 | 3.55µM* | 29.5% | -19.0% | -0.9%
CCOc1ccc(/C=N/OCC(=O)Nc2ccc(OCc3ccccc3)cc2)cc1OC | 47.7% | 4.8 | 61.0%[59 µM] | 30.7% | -10.4% | -2.3%
CN1CCOc2cc(S(=O)(=O)N3CCN(c4nc(-c5cccs5)nc5ccccc45)CC3)ccc21 | · | · | · | -8.2% | -23.1% | ·
COc1ccc(NC(=O)CN(C)C(C)C(=O)N2CCCCC2)cc1 (configuration not stated) | 22.4µM* | · | ? | -49.6% | 0.891µM* | 2.0%
Cc1ccc(OC(C)C(=O)N2CCc3ccccc32)c([N+](=O)[O-])n1 (configuration not stated) | · | -1.2 | · | · | · | -6.8%
COc1ccc(S(=O)(=O)N2CCCC2=O)cc1N(C)S(C)(=O)=O | 7.8% | -2.1 | -3.6%[59 µM] | 47.5% | -17.4% | -7.9%
O=C(c1cc(Br)ccc1Cl)N1CCN(c2ncccn2)CC1 | 11.2% | -3.5 | -5.7% | 4.8% | ? | 29.9µM*
Cc1ccc2c(c1)NC(=O)C(CC(=O)NCCCN1CCCCC1)O2 (configuration not stated) | 5.4% | 3.8 | -25.7% | 28.4% | -20.4% | -7.2%
COc1ccc(CS(=O)(=O)CC(C)(O)c2ccccc2)cc1 (configuration not stated) | -0.9% | 0.3 | -10.3% | 24.8% | -6.1% | -4.6%
O=C(CSc1ccc(-c2ccncc2)nn1)c1ccccc1 | -1.7% | 2.2 | 25.1µM* | 16.3% | -17.5% | -13.8%
O=C(CC1C(=O)NCCN1Cc1ccccc1)NC1CCCCC1 (configuration not stated) | · | -14.0 | · | · | · | -17.8%
C/C(=N\Nc1ncnc2sc(C)c(C)c12)c1ccccn1 | 7.08µM* | 0.1 | 25.1µM* | 9.5%[57 µM] | 31.6µM* | -16.9%
Cc1cc2nnc(SC3CCCCN(C(=O)c4ccc(F)cc4)C3=O)n2c2ccccc12 (configuration not stated) | 0.4% | -6.6 | 39.8µM* | 31.2% | ? | -11.3%
COC(=O)c1cc(CN2CCN(c3ccccc3C)CC2)ccc1O | 56.2µM* | · | 7.08µM* | ? | 2µM* | -6.5%
Cc1ccc(S(=O)(=O)N2[C@@H](c3ccc(C(C)(C)C)cc3)C(C(=O)O)=CC[C@H]2c2ccc(Cl)cc2)cc1 | · | ? | · | 55.7% | -24.0% | 21.2µM*
c1ccc(OCCCCN2CCOCC2)cc1 | 7.0% | · | -4.6% | 0.2% | -2.2% | 2.5%
COc1ccccc1CNC(=O)CCS(=O)(=O)Cc1ccc(C)cc1 | -18.4% | -8.8 | ? | -3.8% | -22.1% | 26.7µM*
COc1cc(/C=N/NC(=O)c2cccs2)ccc1O | -4.0% | 7.4 | · | 76.0% | 0.0% | 3.6%
Cc1cccc(Nc2nnc(SCC3CCCCO3)s2)c1 (configuration not stated) | -7.6% | -3.4 | 10µM* | 23.7% | -2.7% | -4.5%
